Source: PubChem BioAssay (National Center for Advancing Translational Sciences (NCATS))
The list is not random: actives were taken first. Their share in the collection is about 3.3%.
PI5P4K alpha inh: PI5P4K alpha (human) kinase inhibition | PI5P4Kalpha enzyme, ADP-Glo luminescence, 60 min; hits give low values | AID 652105 | max response, % | 1.2% of 330,000 active | P48426; active = max response of -50% or lower; inconclusive = between -30% and -50%; inactive = -30% or higher; also: value at the top dose of about 77 µM
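Single end-point luminescence (ADP-Glo) quantified ADP from PI5P4Kalpha turnover; ATP 5 microM final, 1 h at RT, 0.1% CHAPS and 0.28 mM EGTA in HEPES pH 7.4.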
DRD3 antagonist: antagonists of human D3 dopamine receptor; D3R cells, DiscoveRx beta-arrestin luminescence, antagonist mode; hits give low values; max response, negative = inhibition, %; 2.5% of 360,000 active; AID 652054; in the data active = max response below about -50%; inconclusive = no clear call, values can overlap the other calls
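Cells plated overnight at 1500 cells/well, then exposed to library compounds with dopamine controls for 90 minutes at 37 degrees C. DiscoveRx reagent added for 30–60 minutes at room temperature; luminescence read, quantitative HTS format.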
PI4K2A inh: inhibitors of human PI4K2A | purified PI4K2A, ADP-Glo luminescence, 1 h; hits give low values | activity change, negative = inhibition, % at 76.9 µM | 0.13% of 420,000 active; in the data active = activity change below about -50%; inconclusive = mostly about -30% to -49%
Target sequence (Q9BTU6 whole entry, looked up): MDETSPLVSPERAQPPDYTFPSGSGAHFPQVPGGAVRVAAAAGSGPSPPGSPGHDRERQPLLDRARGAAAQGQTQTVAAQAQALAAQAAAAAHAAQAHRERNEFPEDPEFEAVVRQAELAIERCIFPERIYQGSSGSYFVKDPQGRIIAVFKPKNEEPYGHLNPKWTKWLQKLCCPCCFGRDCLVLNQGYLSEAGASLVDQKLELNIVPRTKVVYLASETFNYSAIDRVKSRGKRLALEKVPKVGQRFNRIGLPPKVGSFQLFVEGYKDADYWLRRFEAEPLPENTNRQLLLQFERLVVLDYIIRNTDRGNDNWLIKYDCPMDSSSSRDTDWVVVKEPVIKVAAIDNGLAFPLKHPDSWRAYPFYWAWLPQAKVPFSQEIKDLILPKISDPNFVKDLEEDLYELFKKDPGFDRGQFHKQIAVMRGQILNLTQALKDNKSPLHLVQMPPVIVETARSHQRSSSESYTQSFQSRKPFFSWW
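ADP-Glo luminescence measured ADP generated by PI4K2A enzyme (4 ug/mL before mixing) with 1.2 mM PI substrate (pre-mix) and 300 microM ATP (pre-mix). Tris pH7.5 buffer with MgCl2, Triton X-100; 1 h reaction at ambient temperature.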
LDHA block: LDHA (human) enzyme inhibition; purified LDHA, NADH/diaphorase-resazurin fluorescence; hits give low values; activity change, % (values are at about 110 or 230 µM); 0.15% of 480,000 active; P00338; in the data active = activity change below about -30%; inconclusive = mostly about -25% to -30%
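Human LDH5 at 2 nM final in Tris HCl pH 7.4 with 0.06 mM NADH and 0.2 mM pyruvate, reacted 5 minutes at room temperature. Remaining NADH coupled via diaphorase/resazurin; resorufin fluorescence read at 0 and 20 minutes, normalized to enzyme-free and DMSO wells.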
DRD3 agonist: activates the human D3 dopamine receptor; P35462; 0.58% of 410,000 active; D3R DiscoveRx beta-arrestin cells, luminescence, 90 min; max activation, %; in the data active = max activation above about 30%
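Cells at 1500/well, incubated overnight, then treated with pinned compounds (dopamine as control) for 90 min at 37 degrees C. DiscoveRx reagent added for 30 - 60 minutes at room temperature; luminescence read.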
Numbers stand for hits; n = inactive; u = inconclusive; x = no result given.

SMILES | PI5P4K alpha inh | DRD3 antagonist | PI4K2A inh | LDHA block | DRD3 agonist
CCc1cccc(C)c1NC(=O)c1ccc(CN2CCc3ccccc3C2)cc1 | n | -72 | n | n | n
O=C(/C=C/c1ccc(Cl)cc1)c1ccc([N+](=O)[O-])o1 | n | -101.0 | n | n | n
Cn1c(=O)c([N+](=O)[O-])c(Cl)c2ccccc21 | n | -84.8 | n | n | n
Cc1oc(-c2cccs2)nc1C(=O)N1CCOCC1C (stereo not given) | x | x | x | n | x
CNc1c(C(=O)O)ccc2c1C(=O)c1ccccc1C2=O | u | -74 | n | n | n
COc1ccccc1N1CCN(CCS(=O)(=O)c2cc(Cl)ccc2Cl)CC1 | n | -93 | n | n | n
Cc1ccc(-c2c(C)n3c4c(=O)n(C)c(=O)n(C)c4nc3n2CCCO)cc1 | x | x | n | n | 37
O=C1C2C3C=CC(C3)C2C(=O)N1/N=C/c1ccc(-c2ccccc2[N+](=O)[O-])o1 (stereo not given) | n | n | n | n | n
Nc1nonc1-n1nnc(C(=O)N/N=C/c2c(Cl)cccc2Cl)c1CSC1=NCCS1 | n | -53 | n | n | n
ON=Cc1ccnc2ccccc12 | n | n | n | n | n
CCCCn1c(=O)[nH]c(=O)c2c1nc(Cn1ncc(Cl)c(Cl)c1=O)n2CCC | -52 | -64 | n | n | n
O=C(Cn1sc2ccccc2c1=O)Nc1ccccc1 | -82 | n | u | n | n
CCSc1nnc(N2C(=O)c3ccc(C(=O)c4ccc(C(=O)O)cc4)cc3C2=O)s1 | -85.3 | n | n | n | n
CCOc1cc(/C=C2/C(=N)N3C(=NC2=O)SN=C3S(C)(=O)=O)ccc1OS(=O)(=O)c1ccccc1 | -63.4 | n | n | n | n
CC(C)NC(=O)Cn1c(=O)n(-c2ccccc2)c(=O)c2sccc21 | x | x | x | -41 | x
Cc1cc(NCc2ccccc2)nc2ccccc12 | n | -57 | n | n | n
O=C(CSc1nc2ccccc2o1)OCC(=O)c1ccc(-c2ccccc2)cc1 | x | x | x | n | x
Cn1nc(C(F)(F)F)cc1C(=O)NC1CCCCCC1 | x | n | n | n | 40
Cc1cc(C)c2cc(C(=O)N3CCCC(C)C3)[nH]c2c1C (stereo not given) | x | x | x | n | x
Cc1ccccc1OCCCC(=O)NCc1ccco1 | x | -123.2 | n | n | n
COc1cc(OC)c2ccc(=O)oc2c1C(CCN1CCCC(C)C1)c1ccc(N(C)C)cc1 (stereo not given) | n | -59.5 | n | n | n
COc1ccc(CN2CCCC(N3CCN(c4ccc(OC)cc4)CC3)C2)cc1 (stereo not given) | n | -58 | n | n | n
CCc1cc(=O)oc2cc(C)cc(OCC(=O)O)c12 | x | x | x | n | x
Cc1ccc(S(=O)(=O)SCCCSS(=O)(=O)c2ccc(C)cc2)cc1 | -73 | n | n | n | n
CCCCCn1c(N2CCN(Cc3ccc(Br)cc3)CC2)nc2c1c(=O)[nH]c(=O)n2C | x | x | x | n | x
SMILES | PI5P4K alpha inh | DRD3 antagonist | PI4K2A inh | LDHA block | DRD3 agonist
COCCNC(=O)c1cn(C)c(=O)c2cc(OC)c(OC)cc12 | n | n | n | n | n
COc1ccc(C[C@H]2CN3C(=NC[C@@H]3Cc3ccc(O)cc3)N2CCNC(=O)c2ccc(C)c(Br)c2)cc1 | n | -98.4 | n | n | n
O=C(NCc1ccc2c(c1)OCO2)c1cc2c(s1)CSC2 | -50 | n | n | n | n
Cc1cc(C)c(NS(=O)(=O)c2c(C)cc(N3C(=O)CCS3(=O)=O)cc2C)c(C)c1 | x | x | x | n | x
Cc1ccc(/C=N/NC(=O)NC2CCCCC2)o1 | n | n | n | n | n
Cc1cc(-c2noc(COc3ccccc3)n2)c2ccccc2n1 | x | x | x | n | x
Cc1ccc(NC(=O)c2ccc(NCCN)c([N+](=O)[O-])c2)cc1 | n | n | n | n | n
CCn1nc(C)c(CNC(=O)Nc2ccc(F)c(Cl)c2)c1C | x | x | x | n | x
Cc1ccc(S(=O)(=O)N(C)c2ccc(C(=O)NCC(c3ccccc3)N3CCCC3)cc2)cc1 (stereo not given) | n | -64 | n | n | n
CN(CC(=O)NCCc1ccccc1)S(=O)(=O)c1ccc(Br)s1 | n | -77.9 | n | n | n
COc1cccc(C(NC(=O)C2CCN(CCCOc3ccccc3)CC2)c2ccccn2)c1 (stereo not given) | n | -89 | n | n | n
COc1ccc(OCCN2CCC(C(=O)NC(c3ccc(C)cc3)c3ccccn3)CC2)cc1 (stereo not given) | n | -74 | n | n | n
CCN(CC)S(=O)(=O)c1cccc(S(=O)(=O)c2cccc(S(=O)(=O)N(CC)CC)c2)c1 | x | n | n | n | 36.2
c1ccc(-n2nnc3ccccc32)cc1 | n | n | n | n | n
CC(C)(C)n1nnnc1C(c1ccccc1)N1CCN(c2ccccc2)CC1 (stereo not given) | n | n | n | n | n
O=C(NCCN1CCCCC1)C(=O)Nc1ccc2cc[nH]c2c1 | x | x | x | n | x
CCN(CC)CCN(Cc1cc2ccc(C)cc2[nH]c1=O)C(=S)Nc1ccccc1C(=O)OC | n | -84 | n | n | n
CC(N)c1ccc(S(N)(=O)=O)cc1 (stereo not given) | x | x | x | n | x
CS(=O)(=O)c1ccc(C(=O)OCc2nnc(-c3ccc(Cl)cc3)o2)cc1[N+](=O)[O-] | n | -55 | n | n | n
C/C(=N\NC(=O)c1ccc(Cl)c(Cl)c1)c1ccccn1 | n | u | n | n | n
Cn1nnnc1NCc1ccc(-c2ccc(Cl)cc2)o1 | x | x | x | n | x
CC(=O)c1ccc(NC(=O)CSc2nc(N3CCCC3)c3c(c2C#N)CCCC3)cc1 | x | x | x | n | x
CCS(=O)(=O)c1ccc(N=Nc2ccc(O)c3ncccc23)c(OC)c1 | n | u | n | n | n
CCc1nonc1NC(=O)c1oc2cc(Br)ccc2c1C | n | n | n | n | n
N#Cc1cc2c([nH]c1=S)CCCC2 | -73 | n | n | n | n
SMILES | PI5P4K alpha inh | DRD3 antagonist | PI4K2A inh | LDHA block | DRD3 agonist
COc1cccc(CN2CCN(C3CCN(c4ccccc4C)CC3)CC2CCO)c1 (stereo not given) | n | -59.6 | n | n | n
CN(C)CCNc1ncnc2ccccc12 | n | n | n | n | n
COc1ccc(-c2nnc(COC(=O)c3[nH]c(C)c(C(C)=O)c3C)o2)cc1 | x | x | x | n | x
COc1cc(CNC(=O)Cc2ccc(C)cc2)ccn1 | x | x | x | n | x
Oc1ccc(CNc2ccccc2C(F)(F)F)c2cccnc12 | x | x | n | n | x
CC(=NNC(=O)CSc1nnc(-c2ccc(C(C)(C)C)cc2)n1-c1ccccc1)c1cccc2ccccc12 | x | x | n | x | x
Cc1ccsc1C(=O)N1CCC1(C)C(=O)NS(=O)(=O)c1ccccc1 (stereo not given) | n | n | n | n | n
